In PubChem BioAssay (NCI):
The panel holds about 79,000 compounds, 15% with a hit somewhere; the sample as a whole holds those more often. Active and inactive are the calls of the source. No stated cut-off is given here; in the data, active means growth inhibition above about 70%; inactive means the rest. Where a SMILES comes first, the peptide text is derived from it. The star is where a group is joined. Boc = CC(C)(C)OC(=O)*; OBn = c1ccc(CO*)cc1

Experiments:
[1] = NCI Yeast Anticancer Drug Screen. Data for the rad50 strain (AID 155);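 further: 0% = growth of vehicle-only cultures of the same strain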; conditions: S. cerevisiae rad50 strain growth inhibition; at 50.0 µM; active compounds read high
How it was run: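 Vehicle-treated cultures provide the reference for the growth inhibition reported for compound-exposed, repair-deficient yeast.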

[2] = NCI Yeast Anticancer Drug Screen. Data for the mec2-1 strain (AID 157); conditions: S. cerevisiae mec2-1 strain, at 50.0 µM, active compounds read high
How it was run: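 Yeast mec2-1 mutant treated with compound. Readout: growth inhibition vs vehicle controls.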

[3] = NCI Yeast Anticancer Drug Screen. Data for the sgs1 mgt1 strain (AID 161);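 further: 0% = growth of cultures given vehicle only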; conditions: S. cerevisiae sgs1 mgt1 strain, at 50.0 µM, active compounds read high
How it was run: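 Mutant yeast exposed to compound; growth scored against vehicle-only wells.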

[4] = NCI Yeast Anticancer Drug Screen. Data for the cln2 rad14 strain (AID 165);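 further: 0% = growth equal to vehicle treated cultures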; conditions: S. cerevisiae cln2 rad14 strain, at 50.0 µM, active compounds read high
How it was run: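 cln2 rad14 yeast strain; compound exposure; growth inhibition read vs vehicle controls.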

[5] = NCI Yeast Anticancer Drug Screen. Data for the bub3 strain (AID 167); conditions: S. cerevisiae bub3 mutant strain, at 50.0 µM, active compounds read high
How it was run: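 Mutant yeast screening strain plus compound; vehicle-treated cultures serve as the 0% inhibition reference.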

[6] = NCI Yeast Anticancer Drug Screen. Data for the mlh1 rad18 strain (AID 175); conditions: S. cerevisiae mlh1 rad18 strain growth inhibition; at 50.0 µM; active compounds read high
How it was run: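 Yeast w/ defined DNA-repair lesions; compound exposure; growth vs vehicle controls → % inhibition.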

Measured: growth inhibition

O=C(CCCO)c1nc2ccccc2s1
inactive: [1] -2.5% | [2] 12.9% | [3] 2.8% | [4] -8.55% | [5] 11.8% | [6] 4.7%

Cc1ccc(S(=O)(=O)Nc2ccccc2-c2nc3ccc([N+](=O)[O-])cc3c(=O)o2)cc1
inactive: [1] 35.6% | [2] 36.2% | [3] 22.1% | [4] 1.1% | [5] 11.8% | [6] 45.2%

Cc1ccc2[nH]c(=O)cc(C)c2c1
inactive: [1] 15.2% | [2] -0.45% | [3] 13.8% | [4] 20.2% | [5] 8.15% | [6] 30.8%

Cc1cc(=O)cc(-c2ccccc2)[nH]1
inactive: [1] -32.5% | [2] -11.3% | [3] -12.5% | [4] -37.3% | [5] -2.5% | [6] 6.55%

COC(=O)c1cccc2c1cc(Br)c1ccccc12
inactive: [1] 1.75% | [2] 11.6% | [3] 14.2% | [4] -30.4% | [5] 1.35% | [6] 16.3%

CO[C@@H]1C[C@H]2[C@@H]3CC[C@H]([C@H](C)COC(C)=O)[C@@]3(C)CC[C@@H]2[C@@]2(C)CC[C@H]3C[C@]312
inactive: [1] -4.65% | [2] 5.8% | [3] 1.55% | [4] -9.65% | [5] -1.6% | [6] 5.4%

CCO/C(O)=C(/C#N)C(=O)NC1=NCCCCC1
inactive: [1] 6.15% | [2] 8.25% | [3] 4.75% | [4] -43% | [5] 4.65% | [6] 16.4%

CCO[C@H]1OC(=O)[C@@H]2C(c3ccc(F)cc3)=NO[C@H]12
inactive: [1] -27.1% | [2] -44.4% | [3] 0.35% | [4] 2.7% | [5] 8.95% | [6] -9.3%

NC1=NC(c2ccccc2)C2=C(N1)C(=O)N(Cc1ccccc1)C2 (centres undefined)
inactive: [1] 5.65% | [2] -6.25% | [3] -0.8% | [4] -18.9% | [5] -16.8% | [6] 3.15%

CCCCCCCCCCCCCCCCCCOCCCCCC
inactive: [1] -8.65% | [2] -30.1% | [3] -19.8% | [4] 4.2% | [5] -10.3% | [6] -7.55%

CCN(CC)CCOc1cc(C(C)C)ccc1C
active: [1] 76% | [4] 76.2% | [6] 78.2%
inactive: [2] 63.5% | [3] 63.5% | [5] 40.5%

CC(=O)OC1CC(O)CC2=CCC3C4CCC(C(C)(O)C(O)CC5COC(=O)C5C)C4(C)CCC3C21C (centres undefined)
inactive: [1] 6.8% | [2] 5.4% | [3] 14.6% | [4] 3.45% | [5] -32.1% | [6] -30.1%

COc1ccc(CCCN2c3ccccc3Sc3ccccc32)cc1
inactive: [1] -6.1% | [2] -3.35% | [3] -21.2% | [4] -23.9% | [5] -19.9% | [6] -5.7%

Cc1ccccc1NC(=O)CC(=O)n1nc(-c2ccccc2)c(N=Nc2ccc([N+](=O)[O-])cc2)c1-c1ccccc1
inactive: [1] 46.4% | [2] 10.4% | [3] 56% | [4] 30.9% | [5] 52.8% | [6] 42.9%

O=C(Nc1ccc2ccccc2c1)C1CC1
inactive: [1] 0.2% | [2] -13.3% | [3] -9.15% | [4] -68.8% | [5] -33.1% | [6] -6.65%

Nc1nnc(N)c2nc(-c3ccccc3)c(-c3ccccc3)nc12
inactive: [1] 10.4% | [2] 16.4% | [3] 28.1% | [4] -14.8% | [5] 8.15% | [6] 20.9%

CC(C)(C)OC(=O)NC(C)(C)C(=O)NCCC(=O)O
inactive: [1] 0% | [2] -70% | [3] -1.8% | [4] 3.35% | [5] -15.2% | [6] -13.5%

Cc1cccc(Cl)c1NC(=O)CN(C)C
inactive: [1] 21.4% | [2] -0.55% | [3] 17.7% | [4] 10.4% | [5] 19.6% | [6] 24.7%

N#CN=C(N)NC(=O)/C=C/C=C/c1ccc(Cl)cc1
inactive: [1] 5.8% | [2] 16.8% | [3] 0.8% | [4] 9.8% | [5] 38% | [6] 24.8%

Cc1cc(NCCN(C(C)C)C(C)C)nc(Nc2nc3cc(Cl)c(Cl)cc3[nH]2)n1
inactive: [2] 39.2% | [4] 11.7% | [5] 23.1% | [6] 55.6%
active: [1] 75.8% | [3] 77.8%

COCN(COC)c1nc(CCC(Br)(Br)Br)nc(N(COC)COC)n1
inactive: [1] 36.5% | [2] 11.5% | [3] 21.9% | [4] 37% | [5] -2.85% | [6] 31%

CC(NC(=O)C(NC(=O)OC(C)(C)C)C(C)C)C(=O)N1CCCC1C(=O)NCC(=O)NC(C(=O)NCC(=O)OCc1ccccc1)C(C)C (centres undefined) (Boc-VAPGVG-OBn; configuration not given here)
inactive: [1] -30.1% | [2] -33.4% | [3] -20.9% | [4] 6.85% | [5] -18.9% | [6] -48.4%

CCOC(=O)c1cnc(N(C)C)nc1SC(=N)N
inactive: [1] -15.2% | [2] -0.7% | [3] -24.4% | [4] -53.9% | [5] -7.5% | [6] -18.6%

O=[N+]([O-])c1cccc(-c2cc3ccccn3c2)c1
inactive: [1] 28.9% | [2] 7% | [3] 13.8% | [4] 5.6% | [5] -1.95% | [6] 6.85%

Nc1nc2c(C(=O)N3CCCC3)nnn2c2cccc(Cl)c12
inactive: [1] -4.45% | [2] -11.7% | [3] 17% | [4] 18.3% | [5] 9.9% | [6] 0.05%

CSC(=Nc1ccc([N+](=O)[O-])cc1C#N)NC(=O)c1ccccc1
inactive: [1] -28.2% | [2] -19.9% | [3] -29.1% | [4] -15.1% | [5] -16.8% | [6] 9.55%

c1cc2c3c(c1)ccc1cccc(c13)CC2
inactive: [1] 4.45% | [2] -34.1% | [3] 3.3% | [4] 1.5% | [5] -22.8% | [6] 13.9%

Cc1ccc2nc(C)cc(NC(=O)c3ccccc3)c2c1
inactive: [1] 13.6% | [2] 8.45% | [3] 8.55% | [4] -18.1% | [5] -5.3% | [6] 24.2%

O=P(O)(OCCOc1ccccc1)OCCOc1ccccc1
inactive: [1] 6.25% | [2] 10.5% | [3] 8.25% | [4] -24.6% | [5] -11.6% | [6] -12.8%

COc1cccc2sc(-n3c(C)nc4ccccc4c3=O)nc12
inactive: [1] 33.5% | [2] 12.5% | [3] 54.8% | [4] 17.9% | [5] 51.9% | [6] 40.5%

CC(C)(C)C(=O)C1C(=O)c2ccccc2C1=O
inactive: [1] 50.6% | [2] 21.8% | [3] 54% | [4] -35.5% | [5] 5.95% | [6] 31.9%

CC(=O)CCCC(=O)O
inactive: [1] 10.5% | [2] 1.25% | [3] -24.5% | [4] -11.9% | [5] 0.45% | [6] 10.2%

CCOC(=O)/C(=C\OC(=O)c1ccccc1)NC(=O)Cc1ccccc1
inactive: [1] -1.9% | [2] 25.6% | [3] 22% | [4] -98.8% | [5] 37.2% | [6] 23.4%

O=c1cc(-c2ccccc2)oc2c(N=Nc3ccccc3)ccc(O)c12
inactive: [1] 33.8% | [2] -14.8% | [3] 22.9% | [4] 25.4% | [5] 22.4% | [6] -11.5%

COc1ccc(OC)c(C(=O)c2cccc(C(=O)c3cc(OC)ccc3OC)n2)c1
inactive: [1] 20.9% | [2] 6.25% | [3] 42.5% | [4] -21.8% | [5] -30.4% | [6] 20.6%

Cc1cc(O)cc2oc(=O)ccc12
inactive: [1] -34.4% | [2] -23.4% | [3] -9.9% | [4] -11.7% | [5] -11.7% | [6] -15.2%

O=C(CCBr)OCCOc1ccccc1
inactive: [1] 1.55% | [2] -3.6% | [3] 4.2% | [4] -39.8% | [5] 4.95% | [6] 2.7%

N#CCCSc1nnc(N)s1
inactive: [1] -7.85% | [2] -7.9% | [3] -8.65% | [4] 16.9% | [5] -2.95% | [6] -14.8%

CC(C)OC(=O)Nc1ccc(F)c(F)c1
inactive: [1] 24.9% | [2] -16.8% | [3] 2.6% | [4] -2.8% | [5] 6.85% | [6] 20.1%
